Compounds with a hit are over-represented: about 1.1% of the library has one in this group of screens.
PrP UTR inh: suppresses PrP 5' UTR mRNA reporter expression. cell-based PrP 5' UTR mRNA reporter, plate reader. hit rate 0.35% among 340,000. inhibition, % (test concentration not listed); in the data active = inhibition above about 52%
MazF activator: increases E. coli MazEF RNase cleavage of RNA; P0AE70; hit rate 0.32% among 350,000; FAM/BHQ RNA-DNA oligo cleavage fluorescence, 5 h; activation, % at 20 µM; in the data active = activation above about 50%
Target sequence (P0AE70 whole entry, looked up): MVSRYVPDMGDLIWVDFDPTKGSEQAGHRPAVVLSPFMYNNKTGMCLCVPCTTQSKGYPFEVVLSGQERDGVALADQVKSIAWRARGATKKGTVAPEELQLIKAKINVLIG
BJeLR viability: BJeLR cell viability loss. hit rate 0.17% among 300,000. inhibition, % (concentration not given with the values). BJeLR (HRASV12) viability, CellTiter-Glo ATP luminescence, 48 h; in the data active = inhibition above about 50%
PrPC TRFRET: reduces human prion protein on the cell surface; inhibition, % at 13.8 µM; cell surface PrPC, TR-FRET read-out; P04156; hit rate 0.43% among 370,000; in the data active = inhibition above about 24%
Large screens that a line does not name were inactive.

O=c1[nH]cnc2scc(-c3ccc(-c4ccccc4)cc3)c12	MazF activator 83
CC1(C)c2ccccc2N2CCC(=O)NC21/C=C/c1ccco1 (stereo not drawn)	MazF activator 106
Cc1cc(N2CCN(C)CC2)ccc1NC(=O)c1cccc(S(=O)(=O)N2CCc3ccccc3C2)c1	MazF activator 50
CCN1CCCC1CN(Cc1cc2c(C)cc(C)cc2[nH]c1=O)C(=O)NC1CCCCC1 (stereo not drawn)	MazF activator 59
c1cc(Nc2cccc3nccnc23)c2nccnc2c1	MazF activator 50.5
CN(C)C=Nc1c(Br)cc(Br)c2nonc12	MazF activator 227.7
C/C(=N/NC(=O)c1cc(-c2cccc([N+](=O)[O-])c2)n[nH]1)c1ccc(Cl)cc1	MazF activator 56.5
NS(=O)(=O)c1ccc(CCNc2nc3c(-c4cccc(F)c4)nnn3c3ccccc23)cc1	MazF activator 109.1
CNc1nc(-c2ccccc2)cc(C(F)(F)F)c1C#N	MazF activator 400
Cc1c(Cc2ccccc2)c(=O)n2c([nH]c3ccccc32)c1C#N	none
COc1cc(OC)c(OC)cc1/C=C(\C#N)C(=O)NCc1cccs1	MazF activator 83.6
Cc1cccc(NS(=O)(=O)c2ccc(NC(=O)CN(c3cc([N+](=O)[O-])ccc3C)S(C)(=O)=O)cc2)c1	BJeLR viability 69.1
CN(/N=C/c1ccc(N(C)C)cc1)C1=NS(=O)(=O)c2ccccc21	MazF activator active
O=C(N/N=C(\c1ccccc1)c1cccnc1)c1cccc(F)c1	BJeLR viability 67
CNC[C@@H](CC1CCCCC1)NC[C@H](CC(C)C)NCCc1cccc(C(F)(F)F)c1	BJeLR viability 54
S=C(NCc1ccc2c(c1)OCO2)Nc1ccc(-c2nc3ccccc3[nH]2)cc1	MazF activator 50
CCN1C(=O)C2(C(C(=O)c3ccc(C)o3)=C(O)C(=O)N2CCCN2CCOCC2)c2ccccc21 (stereo not drawn)	none
Cc1ccnc2c1ccc1ccccc12	none
COc1ccc(OC)c(/C=C2\N=C(c3ccccc3)OC2=O)c1	MazF activator active
CCCCCC(=O)NC1CCCCN(C)C1=O (stereo not drawn)	none (no result: PrP UTR inh, MazF activator, BJeLR viability)
COCC(=O)N[C@H]1C[C@@H]2O[C@@H](CO)CC[C@@H]2O[C@@H]1CCc1ccc(-c2ccccc2)cc1	none (no result: PrP UTR inh, MazF activator, BJeLR viability)
CC(O)(CS(=O)(=O)c1ccc(Br)cc1)c1ccccc1 (stereo not drawn)	none
COc1cccc(C(=O)NCC2CCN(C(=O)C(=O)c3cc4ccccc4o3)CC2)c1	none (no result: PrP UTR inh, MazF activator, BJeLR viability)
COc1ccc(/C=C2\SC(=S)N(CCCC(=O)Nc3cc(C)on3)C2=O)cc1OC	MazF activator 150.4
CCOC(=O)C1Oc2ccccc2C(c2cccc3ccccc23)=C1C(=O)OC (stereo not drawn)	MazF activator 146 (no result: BJeLR viability)
C/C(=N\NC(=O)c1ccc(F)cc1)c1ccccn1	BJeLR viability 106
Cc1ccc(C2CC(c3cccs3)=NN2C(=O)CCl)cc1 (stereo not drawn)	BJeLR viability 63 (no result: PrP UTR inh)
Cc1ccc2nc(C(Cl)(Cl)Cl)nc(N/N=C/c3ccncc3)c2c1	none
CCOC(=O)c1cccc(-c2cc(C(=O)OC)c3n(c2=O)CCC3)c1	none (no result: PrP UTR inh, MazF activator, BJeLR viability)
Nc1[nH]c(C(=O)c2ccc(Br)cc2)c(-c2c(F)cccc2F)c1C(=O)NCCc1c[nH]c2ccccc12	none (no result: PrP UTR inh, MazF activator, BJeLR viability)
CCOC(=O)Cn1c2ccc(OC)cc2c2nc3ccccc3nc21	MazF activator 276
Nc1ccc(N(CCO)CCO)cc1	none
CC(=O)NC1CCCCN(C(C)C)C1=O (stereo not drawn)	none (no result: PrP UTR inh, MazF activator, BJeLR viability)
COc1ccc(C=NNC(=O)c2cc(-c3ccc(C)c(C)c3)n[nH]2)cc1OCc1ccccc1	none (no result: PrP UTR inh, MazF activator, BJeLR viability)
CN(C)CCNC(=S)Nc1ccc(-c2nc3ccccc3[nH]2)cc1	none
CC(C)c1ccc(/C=N/NC(=O)c2cc(-c3cccc([N+](=O)[O-])c3)n[nH]2)cc1	none
CCOC(=O)N1CCN(C(=O)C[C@H]2C[C@@]3(C(=O)OC)C(=C[C@H](COCc4ccccc4)O[C@@H]3C)N(Cc3ccco3)C2=O)CC1	none (no result: PrP UTR inh, MazF activator, BJeLR viability)
C[C@]12Cc3ccccc3C1CC1=N[C@@H](c3ccc(C(F)(F)F)cc3)O[C@@]13C[C@@H]2C(=O)N3Cc1ccncc1 (stereo partly drawn)	none (no result: PrP UTR inh, MazF activator, BJeLR viability)
Cn1cnc2c1c(=O)n(Cc1cccc(Br)c1)c(=O)n2C	none
CC(C)[C@H](NC(=O)c1ccc(Cl)cc1Cl)C(=O)N1CCC[C@H]1C(=O)NCc1ccccc1	none (no result: PrP UTR inh, MazF activator, BJeLR viability)
COc1cc(NC(=O)c2cnn3c(C)cc(C)nc23)cc(OC)c1OC	none (no result: PrP UTR inh, MazF activator, BJeLR viability)

Assay outcomes from PubChem BioAssay.
